Records with an inconclusive call do not appear. Where a call stands in place of a potency, no number is given. Activity calls are given as the source filed them. Calls follow the shape of the full dose curve.
What was measured:
[1] = Primary qHTS for Huh7 cytotoxicity: counterscreen for inhibitors of MERS-S pseudotyped particle cell entry (AID 1479147)
[2] = Primary qHTS for inhibitors of MERS-S pseudo-typed particle cell entry (AID 1479149); also: nearly all actives have a fitted effect of over 60% in size
[3] = Primary qHTS for Vero E6 cytotoxicity: counterscreen for inhibitors of SARS-S pseudo-typed particle cell entry (AID 1479150)
[4] = Cytotoxicity counterscreen for inhibitors of SARS-CoV-2 cell entry (AID 1645845); also: nearly all actives have a fitted effect of over 50% in size
Procedure, shortened: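 ATP-content luminescence (ATPLite 1step, 15 min RT) read after 48 h compound exposure of Expi293F cells stably expressing human ACE2; normalized to cells-only wells and media-only wells.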

[5] = Primary qHTS to identify inhibitors of SARS-CoV-2 cell entry (AID 1645846); settings: activity change, negative = inhibition: at 57.1 µM (top of the series) unless noted; also: nearly all actives have a fitted effect of over 45% in size
Procedure, shortened: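 Inhibition of spike-mediated entry was scored in human ACE2-transfected Expi293F cells. Particles were MLV-pseudotyped with Wuhan-Hu-1 S carrying a 19-aa C-terminal deletion; signal was luciferase after two days, scaled between spike PP and fusion-protein-free PP.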

Row | SMILES | Potency [1] | Potency [2] | Potency [3] | Potency [4] | activity change, negative = inhibition [5] [%] | Potency [5]
1 | Cc1nccn1CC1CCc2c(c3ccccc3n2C)C1=O (stereo unspecified) | inactive | inactive | inactive | inactive | -12.3 | –
2 | C[C@@H]1C[C@H]2[C@@H]3CCC4=CC(=O)C=C[C@]4(C)[C@@]3(F)[C@@H](O)C[C@]2(C)[C@@]1(O)C(=O)CO | inactive | inactive | inactive | inactive | – | inactive
3 | C[C@H]1O[C@H](O[C@H]2[C@H](O)[C@@H](O)[C@@H](O[C@H]3[C@H](O)[C@@H](O)[C@H](O)O[C@@H]3CO)O[C@@H]2CO)[C@H](O)[C@@H](O)[C@@H]1N[C@H]1C=C(CO)[C@@H](O)[C@H](O)[C@H]1O | inactive | inactive | inactive | inactive | – | inactive
4 | CN1C(CCl)Nc2cc(Cl)c(S(N)(=O)=O)cc2S1(=O)=O (stereo unspecified) | inactive | inactive | inactive | inactive | – | inactive
5 | O=c1[nH]cnc2c1ncn2[C@H]1CC[C@@H](CO)O1 | inactive | inactive | inactive | inactive | – | inactive
6 | COCCCC/C(=N\OCCN)c1ccc(C(F)(F)F)cc1 | inactive | inactive | inactive | inactive | 2.14 | –
7 | CN(C)CCOC(C)(c1ccccc1)c1ccccn1 (stereo unspecified) | inactive | inactive | inactive | inactive | 2.27 | –
8 | Cc1ccccc1C(=O)Nc1ccc(C(=O)N2CCCC(O)c3cc(Cl)ccc32)c(C)c1 (stereo unspecified) | inactive | inactive | inactive | inactive | -8.91 | –
9 | CC(COc1ccccc1)N(CCCl)Cc1ccccc1 (stereo unspecified) | inactive | inactive | inactive | inactive | -7.59 | –
10 | CO/N=C(\C(=O)N[C@@H]1C(=O)N2C(C(=O)O)=C(CSc3nc(=O)c(O)nn3C)CS[C@H]12)c1csc(N)n1 | inactive | inactive | inactive | inactive | – | inactive
11 | COc1ccccc1OCC(O)COC(N)=O (stereo unspecified) | inactive | inactive | inactive | inactive | – | inactive
12 | Nc1nc2c(ncn2COCCO)c(=O)[nH]1 | inactive | inactive | inactive | inactive | – | inactive
13 | CCOC(=O)[C@H](CCc1ccccc1)N[C@@H](C)C(=O)N1Cc2cc(OC)c(OC)cc2C[C@H]1C(=O)O | inactive | inactive | inactive | inactive | -29.2 | –
14 | C1N2CN3CN1CN(C2)C3 | inactive | inactive | inactive | inactive | – | inactive
15 | CN(C)c1nc(N(C)C)nc(N(C)C)n1 | inactive | inactive | inactive | inactive | -16.8 | inactive
